We go through seven molecules from PubChem BioAssay (NCI).

Molecules are shown by their SMILES. The panel holds about 83,000 compounds, 20% with a hit somewhere; the sample as a whole holds those more often.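 A percent growth of 40 corresponds to 60% growth inhibition; 0 means no net growth; -100 means all cells died. Active threshold: below 10.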 A number with no mark means an inactive call. Active and inactive are the calls of the source.

Among the test systems are HCT-15 colon; HT29 colon; SNB-75 CNS; SNB-19 CNS; U251 CNS; PC-3 prostate; SK-MEL-5 melanoma; UACC-62 melanoma; LOX IMVI melanoma; SK-MEL-28 melanoma; EKVX NSCLC; SN12C renal; UO-31 renal; TK-10 renal; ACHN renal; CAKI-1 renal; A498 renal; CCRF-CEM leukemia; MOLT-4 leukemia.
Test in all cases: NCI-60 one-dose screen, 48 h (100 = growth as untreated, 0 = no growth, -100 = all killed)
Conditions in all cases: 10 µM unless noted

As to `O=c1sn(-c2cccc3ccccc23)c(=O)n1Cc1ccccc1`, the growth in the test with HCT-15 colon was 104%; in the test on HT29 colon it was 100%; with SNB-75 CNS, 105%; in the test on SNB-19 CNS it was 101%; with U251 CNS, 97.1%; in the test on PC-3 prostate, 89.9%. Also, the growth with SK-MEL-5 melanoma is 104%; with UACC-62 melanoma it was 92.6%; in the test with LOX IMVI melanoma, 99.9%; in the test with SK-MEL-28 melanoma, 114%; in the test with EKVX NSCLC it was 108%; with SN12C renal, 94.8%. For the same molecule, the growth in the test on UO-31 renal is 86.3%; with TK-10 renal it was 95.5%; in the test with ACHN renal it was 106%; in the test with CAKI-1 renal it was 99%; with A498 renal, 102%; in the test with CCRF-CEM leukemia, 64.9%. The growth in the test on MOLT-4 leukemia is 39.1%.
Turning to `CC(=O)NCC(=O)N1[C@@H]2CC[C@H]1c1ccc(Nc3ncc(C(F)(F)F)c(NC4CCC4)n3)cc12`, the growth with HCT-15 colon was 26.8% [2.5 µM]; in the test on HT29 colon, 14.1% [2.5 µM]; with SNB-75 CNS it was 19.7% [2.5 µM]; in the test on SNB-19 CNS it was 73.9% [2.5 µM]; in the test with U251 CNS, 56.2% [2.5 µM]; in the test on PC-3 prostate it was 57.2% [2.5 µM]. In addition, the growth in the test on SK-MEL-5 melanoma was 58.1% [2.5 µM]; in the test with UACC-62 melanoma, 56.3% [2.5 µM]; with LOX IMVI melanoma, 22% [2.5 µM]; with SK-MEL-28 melanoma, 70.8% [2.5 µM]; with EKVX NSCLC, 69.1% [2.5 µM]; in the test on SN12C renal it was 37.8% [2.5 µM]. In addition, the growth in the test on UO-31 renal was 2.84% [2.5 µM] (active); with TK-10 renal, 43.7% [2.5 µM]; in the test with ACHN renal, 38.6% [2.5 µM]; in the test with CAKI-1 renal, 20.5% [2.5 µM]; in the test on A498 renal, 14.7% [2.5 µM]; in the test with CCRF-CEM leukemia, 40.2% [2.5 µM]. In addition, in the test with MOLT-4 leukemia, the growth is 20% [2.5 µM].
Turning to `Cc1ccc(NC(=O)c2ccc(CN3CC[C@H](N(C)C)C3)c(C(F)(F)F)c2)cc1Nc1nccc(-c2cncnc2)n1`, the growth was 8.37% (active) in the test with HCT-15 colon; -47.3% (active) in the test with HT29 colon; -85.9% (active) in the test on SNB-75 CNS; 19.6% in the test with SNB-19 CNS; -36% (active) in the test with U251 CNS; 10.9% in the test on PC-3 prostate. In addition, the growth was -96.6% (active) with SK-MEL-5 melanoma; -63.5% (active) in the test on UACC-62 melanoma; -72.7% (active) with LOX IMVI melanoma; -77.8% (active) in the test with SK-MEL-28 melanoma; 15.3% with EKVX NSCLC; -32.6% (active) in the test on SN12C renal. The growth with UO-31 renal was -61.3% (active); in the test with TK-10 renal it was -30.1% (active); in the test on ACHN renal it was 1.22% (active); in the test with CAKI-1 renal, 6.85% (active); in the test on A498 renal it was -59.9% (active); in the test with CCRF-CEM leukemia, 4.61% (active). The growth in the test on MOLT-4 leukemia was -4.64% (active).
For the molecule `O=S1(=O)OC(c2ccc(O)c(Cl)c2)(c2ccc(O)c(Cl)c2)c2ccccc21`, the growth is 102% in the test with HCT-15 colon; 123% with HT29 colon; 78.4% in the test with SNB-75 CNS; 103% in the test with SNB-19 CNS; 111% in the test with U251 CNS; 77.8% in the test on PC-3 prostate. Also, the growth with SK-MEL-5 melanoma is 95.9%; in the test on UACC-62 melanoma, 99.5%; with LOX IMVI melanoma it was 100%; with SK-MEL-28 melanoma it was 114%; in the test with EKVX NSCLC, 112%; in the test with SN12C renal, 97%. Further, the growth with UO-31 renal was 66.2%; in the test on TK-10 renal, 100%; with ACHN renal it was 96.9%; with CAKI-1 renal it was 90.2%; in the test on A498 renal it was 90.3%; in the test with CCRF-CEM leukemia it was 102%. Besides, the growth with MOLT-4 leukemia is 109%.
`C=CC(=O)Nc1cccc(Oc2nc(Nc3ccc(N4CCN(C)CC4)cc3)nc3ccsc23)c1`: the growth in the test on HCT-15 colon was -21.9% (active); with HT29 colon it was -60% (active); with SNB-75 CNS, -81.1% (active); in the test on SNB-19 CNS, 12.8%; with U251 CNS, -84.7% (active); in the test with PC-3 prostate it was -44.5% (active). Further, the growth was -97.2% (active) in the test with SK-MEL-5 melanoma; -78.2% (active) in the test on UACC-62 melanoma; -85% (active) in the test on LOX IMVI melanoma; -91.6% (active) in the test with SK-MEL-28 melanoma; 16.4% with EKVX NSCLC; -70.6% (active) in the test on SN12C renal. Moreover, the growth in the test with UO-31 renal is -89.6% (active); in the test on TK-10 renal, -79% (active); with ACHN renal, -96.6% (active); in the test on CAKI-1 renal, -71.4% (active); with A498 renal, 33.6%; in the test with CCRF-CEM leukemia it was 1.89% (active). The growth in the test on MOLT-4 leukemia was -37.7% (active).
With `C=C1CC[C@@H]2[C@](C)(COC(C)=O)[C@H](OC(C)=O)CC[C@@]2(C)[C@@H]1C/C=C1/C(=O)OC[C@H]1OC(C)=O`, the growth with HCT-15 colon was -23% (active); with HT29 colon, -39.4% (active); with SNB-75 CNS, 44.9%; in the test with SNB-19 CNS, 83%; with U251 CNS, 54%; in the test on PC-3 prostate it was 88.5%. Moreover, the growth is 56.2% in the test with SK-MEL-5 melanoma; 29.7% with UACC-62 melanoma; -74.4% (active) with LOX IMVI melanoma; 37.8% in the test on SK-MEL-28 melanoma; 103% in the test with EKVX NSCLC; 33.4% in the test on SN12C renal. For the same molecule, the growth in the test on UO-31 renal is 62.8%; in the test with TK-10 renal, 16.9%; in the test on ACHN renal it was 19.5%; in the test on CAKI-1 renal, 81.5%; in the test with A498 renal, 90.6%; with CCRF-CEM leukemia, -11.4% (active). In the test on MOLT-4 leukemia, the growth was -6.05% (active).
With `COc1cc2c(Oc3ccc(NC(=O)C4(C(=O)Nc5ccc(F)cc5)CC4)cc3F)ccnc2cc1OCCCN1CCOCC1`, the growth is -26% (active) with HCT-15 colon; -59.2% (active) in the test with HT29 colon; -96.9% (active) in the test with SNB-75 CNS; 10.6% with SNB-19 CNS; -57.8% (active) in the test with U251 CNS; 7.39% (active) in the test on PC-3 prostate. Besides, the growth with SK-MEL-5 melanoma is -96.1% (active); in the test on UACC-62 melanoma, -67.8% (active); in the test on LOX IMVI melanoma, -89.5% (active); in the test with SK-MEL-28 melanoma, -78.2% (active); with EKVX NSCLC, 25.9%; in the test with SN12C renal it was 14.5%. For the same molecule, the growth in the test with UO-31 renal is -74.4% (active); in the test with TK-10 renal, -5.46% (active); in the test on ACHN renal, -4.14% (active); in the test on CAKI-1 renal it was -69% (active); with A498 renal, -92.4% (active); in the test with CCRF-CEM leukemia it was -3.58% (active). Besides, the growth in the test with MOLT-4 leukemia is -9.06% (active).
